A selection: hits, their analogues and other compounds. The true share with any hit is near 19%.
KB-V1 MDR tox – kills drug-selected multidrug resistant KB-V1 cells; KB-V1 MDR cells viability, CellTiter-Glo, 72 h; Potency, µM (highest dose often 46.1 µM), hits mostly cytotoxic; 400,000 compounds, 3.4% hits; also: nearly all actives have a fitted effect of over 60% in size
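Readout: CellTiter-Glo luminescence, 10 min after addition. Cells: KB-V1 MDR subline, 72 h at 37 degrees C with compound. Analysis: corrected, normalized data fitted to concentration-effect curves.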
TDP1 cell CPT – DT40-hTDP1 cell growth loss with CPT | 420,000 compounds, 12% hits | AID 686979 | chicken DT40 Tdp1-/-;hTDP1 cells + 20 nM CPT, ATP luminescence, 48 h | Potency, µM (series often up to 46.2 µM), for the others: at the top dose activity change, negative = growth inhibition, hits mostly inhibitors; also: nearly all actives have a fitted effect of over 55% in size
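Chicken DT40 Tdp1-/- cells stably complemented with human TDP1 were seeded at 400 cells/well in medium containing 20 nM camptothecin, exposed to pin-transferred compounds, and grown at 37 °C for at least 48 hr. Viability was read as ATP luminescence.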
HT1080NT lethal – kills 2HG-producing HT-1080-NT fibrosarcoma cells; HT-1080-NT fibrosarcoma viability, CellTiter-Glo ATP luminescence, 48 h; Potency, µM (series often up to 46.1 µM), for inactives: at the top dose activity, negative = less viability, most hits filed as cytotoxic; 360,000 compounds, 1.6% hits;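 also: NT is the 2HG producing partner of a matched IDH1 knockdown line; 0% = DMSO-treated cells and -100% = media-only wells without cells; nearly all actives have a fitted effect of over 55% in size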
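HT-1080-NT fibrosarcoma cells (2HG-overproducing), 750 cells/well in RPMI with 5% FBS, dosed after 2 h and incubated 48 h at 37C. CellTiter-Glo luminescence normalized to DMSO and no-cell wells; concentration-response curves fitted and classed.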
KB-3-1 tox – KB-3-1 parental cell cytotoxicity. KB-3-1 viability, CellTiter-Glo ATP luminescence, 72 h. Potency, µM (titrated, usually from 46.1 µM), hits mostly cytotoxic. 400,000 compounds, 1.4% hits; also: nearly all actives have a fitted effect of over 60% in size
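Cells are dispensed, compounds pinned in, plates held at 37 °C for 72 h, then CellTiter-Glo is added and luminescence read after 10 minutes. Cell line: parental KB-3-1 in phenol-red-free DMEM, 10% FBS.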
HT1080 IDH1KD tx – HT-1080 IDH1 knockdown cell toxicity (counter line); AID 686971; Potency, µM (series often up to 46.1 µM), for the others: top-dose activity, negative = toxicity, actives largely listed as cytotoxic; 360,000 compounds, 2% hits; HT-1080 IDH1 knockdown viability, ATP luminescence, 48 h;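 also: 0% = DMSO wells and -100% = cell-free medium wells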
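IDH1KD HT-1080 cells, 750/well, RPMI + 5% FBS; compound pinned after 2 h settling; 48 h, 37 °C; CellTiter-Glo luminescence; % activity normalised to DMSO and no-cell wells; curves fitted, classed by r2 and efficacy.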
DT40 TDP1 no CPT – qHTS for Inhibitors of human tyrosyl-DNA phosphodiesterase 1 (TDP1): qHTS in cells in absence of CPT; Potency, µM (series often up to 46.2 µM), inactives show top-dose activity change, negative = growth inhibition, most hits filed as inhibitors; AID 686978, 2013; DT40 Tdp1-/- hTDP1 cells, no CPT, ATP luminescence, 48 h; 420,000 compounds, 15% hits; also: nearly all actives have a fitted effect of over 55% in size
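Chicken DT40 Tdp1-/- cells stably complemented with human TDP1 were seeded at 400 cells/well with DMSO in place of 20 nM camptothecin. After compound pinning, cells grew at least 48 hr at 37 °C; viability read by CellTiter-Glo luminescence.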
The depositor's hits bear a star; i = inactive; ? = inconclusive; nt = not tested or not shown. Calls follow the shape of the dose curve; as a rule, active = well fitted curve in the direction sought with a large enough effect; inconclusive = small, poorly fitted or top-dose-only effect, or another doubt; inactive = no such curve, though single readings can be large; an effect the other way counts as inactive or inconclusive. Unless noted, % is scaled to controls: 0 for no effect and ±100 for the full control effect; potency is read from the fitted curve at half-maximal effect.

SMILES	KB-V1 MDR tox	TDP1 cell CPT	HT1080NT lethal	KB-3-1 tox	HT1080 IDH1KD tx	DT40 TDP1 no CPT
COc1ccccc1N(CC(=O)NCCSc1ccccn1)S(=O)(=O)c1ccccc1	?	?	-4%	i	-10%	?
CCOc1ccc(NC(=O)C2C(c3ccccc3)C2(Cl)Cl)cc1 (centres undefined)	i	?	-11%	i	-4%	23µM*
CC(C)c1cnc2c(c1SCC(=O)c1ccc(Cl)cc1)c(=O)n(C)c(=O)n2C	nt	18µM*	nt	nt	nt	23µM*
C[C@@H]1CN([C@H](C)CO)C(=O)c2cc(NC(=O)Nc3ccc(C(F)(F)F)cc3)ccc2O[C@H]1CN(C)S(=O)(=O)c1ccccc1	i	?	?	?	?	?
O=S(=O)(N/N=C/c1ccc2c(c1)OCCO2)c1ccc(Cl)cc1	i	-21%	3%	i	-9%	-10%
c1ccc(CCn2nnnc2C(c2cccnc2)N2CCN(c3ccccc3)CC2)cc1 (centres undefined)	10µM*	13µM*	-6%	i	-3%	11µM*
COc1ncc2nc(-c3cccs3)c(=O)n(Cc3ccc(F)cc3)c2n1	nt	-18%	nt	nt	nt	-6%
NS(=O)(=O)c1ccc(NC(=O)c2nc(S(=O)(=O)Cc3ccccc3F)ncc2Cl)cc1	i	10µM*	nt	i	nt	7.1µM*
COC(=O)c1ccc2c(=O)n(CCCCCC(=O)O)c(=S)[nH]c2c1	i	-24%	10%	i	8%	?
Cc1ccc(S(=O)(=O)c2nc(-c3ccccc3Cl)oc2NCCCN2CCOCC2)cc1	i	?	-3%	i	15%	26µM*
COc1ccc(Nc2nnc(-c3ccc(C)c(S(=O)(=O)N4CCN(C)CC4)c3)c3ccccc23)cc1	i	?	nt	?	nt	?
CCOC(=O)c1ccc(NC(=O)c2nc(SC(C)C)ncc2Cl)cc1	i	16µM*	nt	i	nt	16µM*
Cc1c(C)n(-c2ccccc2)c2ncnc(NCCN(C)C)c12	i	4%	1%	i	0%	11%
Cc1cccc(NC(=O)c2ccc(N3CCCCC3)c([N+](=O)[O-])c2)n1	5.2µM*	?	-10%	?	-5%	13µM*
O=C(Nc1nnc([C@@H]2C[C@H](O)[C@@H](CO)O2)s1)Nc1cccc2c1CCCC2	i	-6%	2%	i	17%	-13%
COc1cc(NC(=O)C2CCCCC2)c(OC)cc1NC(=O)c1ccccc1	i	-17%	-2%	i	-7%	-19%
O=S(=O)(c1cccs1)N1CCN(c2nc(-c3cccs3)nc3ccccc23)CC1	nt	?	18%	nt	2%	20µM*
O=C1c2[nH]nc(-c3ccccc3O)c2C(c2ccc(F)cc2)N1CCO (centres undefined)	i	?	nt	i	nt	?
COc1cccc(NC(=O)N2CCCC2C(=O)NCc2ccc(Cl)cc2)c1 (centres undefined)	i	-22%	9%	i	-1%	1%
CC(=O)NCCNC(=O)C1Cc2c(-c3ccccc3)ccnc2O1 (centres undefined)	i	-18%	29%	i	4%	-7%
CN1CCN(c2ccc(CNS(=O)(=O)Cc3cccc(C(F)(F)F)c3)cc2)CC1	?	6.5µM*	18µM*	?	-22%	3.7µM*
CC1CCN(S(=O)(=O)c2ccc(NC(=O)C3CCCCC3C(=O)O)cc2)CC1 (centres undefined)	i	?	15%	i	5%	?
COC(=O)c1ccc(Cn2nnc3c(=O)[nH]c(C4CCN(S(=O)(=O)c5cc(C)ccc5C)CC4)nc32)cc1	i	23µM*	3%	i	19%	?
O=C(NCC(c1ccco1)N1CCCCC1)c1ccc(NS(=O)(=O)c2ccc(F)cc2)cc1 (centres undefined)	nt	-20%	-2%	nt	-8%	?
CCn1c(SCC(=O)Nc2nc3ccccc3s2)nc2c(c1=O)SC(C)C2 (centres undefined)	i	0.73µM*	?	i	-29%	23µM*

Bioassay records deposited in PubChem BioAssay by National Center for Advancing Translational Sciences (NCATS).
